Our source for the inhibition and activity values is PubChem BioAssay.

Molecules are shown by their SMILES. The list shows a part of the results. The source made the active and inactive calls. Cut-off read from the data, not from the text of the source, unless noted: active = activity above about 50%; inactive = the rest.

The nature of test [1]: NFkB reporter suppression in cystic fibrosis bronchial cells – cell-based, uHTS hits, panel, cytotoxicity readout, dose response (AID 624344). The note with it: CF bronchial epithelial cells, PAF-induced NFkB reporter inhibition, with PAF, run 1; at 79 µM (top of the series).
Test in test [2]: as above
As to conditions: CF bronchial epithelial cells, PAF-induced NFkB reporter inhibition, with PAF, run 2; at 79 µM (top of the series).

For test [3], the target named is PEG-3 (UniProt Q6IN02). Kind of test: inhibition of PEG-3 promoter-driven reporter – cell-based, HeLa, luciferase, CREF/GAPDH counter-screen panel, dose response (AID 624167). As to conditions: HeLa PEG-Prom luciferase reporter, overnight, CREF/GAPDH counter-screens; run 1, dose range 1, at 100 µM (top of the series). Background: The purpose of a counterscreen is to sort out artefacts and off-target activity.

Test [4] deals with PEG-3 (UniProt Q6IN02). Described as above. As to conditions: HeLa PEG-Prom luciferase reporter, overnight, CREF/GAPDH counter-screens; run 2, dose range 1, at 100 µM (top of the series). For orientation: A reporter such as luciferase makes a cellular process visible.
In test [5] the test system is Rat fibroblasts (CREF). Described as above. The note with it: CREF/GAPDH counter-screens; run 1, dose range 1, at 100 µM (top of the series).
Test [6] concerns Rat fibroblasts (CREF). The test is described as above. The note with it: CREF/GAPDH counter-screens; run 2, dose range 1, at 100 µM (top of the series).
Test [7] deals with Tumor necrosis factor receptor superfamily member 10B (Homo sapiens) (UniProt O14763). The test can be described thus: viability loss of caspase-8 NB7 cells with TRAIL – with/without TRAIL, luminescence panel, confirmation (AID 651596). As to conditions: NB7 neuroblastoma + caspase-8, TRAIL sensitization, NB7 Caspase-8, with TRAIL, mean of runs, at 10 µM, stronger effect = higher value.
Test in test [8]: as above
As to conditions: NB7 neuroblastoma + caspase-8, without TRAIL, NB7 Caspase-8, without TRAIL, mean of runs, at 10 µM.

A short description of test [9]: HIF-2a driven luciferase blockers, single dose – luminescence, 786-0 RCC cells, confirmation (AID 651580;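 active = mean inhibition across four replicates of at least 40 percent at the single tested concentration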). The note with it: HIF-2a luciferase reporter luminescence, overnight, at 18.8 µM, stronger effect = higher value.
Test [10] is described as follows: HIF-1a luciferase reporter signal reduction – MiaPaCa-2 cells, single concentration, counter-screen for HIF-2a inhibitor project, confirmation (AID 651589;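 active = mean inhibition of the reporter signal across four replicates at the single tested dose of 50% or more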). As to conditions: MiaPaCa-2 HIF-1a luciferase reporter, desferoxamine, overnight; at 18.8 µM; stronger effect = higher value.

Sequence of Tumor necrosis factor receptor superfamily member 10B (Homo sapiens) (O14763 whole entry, looked up): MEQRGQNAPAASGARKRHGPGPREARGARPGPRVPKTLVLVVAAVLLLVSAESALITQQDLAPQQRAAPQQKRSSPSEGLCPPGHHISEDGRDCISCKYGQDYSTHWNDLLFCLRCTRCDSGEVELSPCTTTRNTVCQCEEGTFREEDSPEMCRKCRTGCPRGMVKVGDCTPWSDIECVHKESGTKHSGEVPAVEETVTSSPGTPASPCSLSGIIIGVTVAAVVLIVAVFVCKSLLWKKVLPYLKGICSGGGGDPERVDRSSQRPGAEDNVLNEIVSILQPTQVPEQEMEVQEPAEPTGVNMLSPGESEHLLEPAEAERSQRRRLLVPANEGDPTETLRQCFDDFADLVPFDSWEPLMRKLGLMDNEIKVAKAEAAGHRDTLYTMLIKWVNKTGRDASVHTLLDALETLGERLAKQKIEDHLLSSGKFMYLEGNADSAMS
Sequence of PEG-3 (Q6IN02 whole entry, looked up): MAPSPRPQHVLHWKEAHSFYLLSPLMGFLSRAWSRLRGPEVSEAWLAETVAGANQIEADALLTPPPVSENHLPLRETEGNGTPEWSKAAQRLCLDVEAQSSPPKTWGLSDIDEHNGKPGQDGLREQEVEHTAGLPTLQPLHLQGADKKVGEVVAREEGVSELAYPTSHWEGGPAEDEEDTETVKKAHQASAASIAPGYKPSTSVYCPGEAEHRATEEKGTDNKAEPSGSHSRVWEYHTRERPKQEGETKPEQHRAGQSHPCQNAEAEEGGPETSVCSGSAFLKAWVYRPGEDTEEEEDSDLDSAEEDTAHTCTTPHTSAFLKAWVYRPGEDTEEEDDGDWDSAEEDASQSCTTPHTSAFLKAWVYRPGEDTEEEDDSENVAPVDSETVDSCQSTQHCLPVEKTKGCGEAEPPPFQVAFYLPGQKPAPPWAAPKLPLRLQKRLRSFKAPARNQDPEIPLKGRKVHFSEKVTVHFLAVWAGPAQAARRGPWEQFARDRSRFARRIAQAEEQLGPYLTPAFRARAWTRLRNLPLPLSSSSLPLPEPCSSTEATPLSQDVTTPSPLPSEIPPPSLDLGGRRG

In general, inhibition refers to the change of the read-out against control, counted positive when it falls. For the molecule `N#Cc1c(Br)n(C2OC(CO)C(O)C2O)c2ncnc(N)c12` (stereo unspecified), the values for the inhibition in test [1] and in test [2] were 106% and 107%, respectively.

Turning to `c1ccc(-c2cc(-c3ccccc3)[n+](-c3ccccc3)c(-c3ccccc3)c2)cc1`, the inhibition was determined as 98.2% in test [3] and 99.1% in test [4].

Take `C=Cc1cc(OC)c2c(c1)c(=O)oc1c2cc(OC)c2c(O)ccc(C3OC(C)C(O)C(C)(O)C3O)c21` (stereo unspecified): the inhibition in [3] was found to be 101%; in test [4], 102%; in test [5], 25.3%; in test [6], 31.8%.

Take `COc1cc2nc(CN3CC=C(c4ccccc4)CC3)[nH]c(=O)c2cc1OC`: the inhibition in test [3] worked out at 93.8%; in [4], 45.3%; in test [5] it was 38.6%; in test [6] it was 26.4%.

For `CCN(CCCl)c1cc(CN(C)C)cc(NC(=O)c2ccc(C(=O)Nc3cc(CN(C)C)cc(N(CC)CCCl)c3)cc2)c1`, the inhibition in [3] was 100%; in test [4], 101%; in [5], 99.6%; in test [6], 97.7%.

As to `CC(=O)OC1CC[C@]2(C#N)[C@H]3CC[C@]4(C)[C@H](C5C=CC(=O)O5)CCC4(O)C3CCC2(O)C1` (stereo partly specified), the inhibition was 98.6% in test [3], 99.5% in [4], -10.8% in test [5] and 7.93% in test [6].

In the case of `O=Cc1cn(Cc2ccc([N+](=O)[O-])cc2)c2ccccc12`, the values for the inhibition in [3] and in test [4] were 1.6% and 29.8%, respectively.

Take `CCCCn1nnnc1C(CCSC)N1CCC(n2c(=O)[nH]c3ccccc32)CC1` (stereo unspecified): the inhibition in test [3] came out at 72.5%; in test [4] it was 71.8%.

As for `CCC(c1nnnn1-c1ccc2c(c1)OCCO2)N1CCC(n2c(=O)[nH]c3ccccc32)CC1` (stereo unspecified), the inhibition in test [3] was 101%; in test [4], 102%; in [5], 76.5%; in test [6] it was 63.2%.

As for `COC(COC(N)=O)C1=C(N2CC2)C(=O)C(C)=C(N2CC2)C1=O` (stereo unspecified), the inhibition stood at 102% in test [3], 101% in test [4], 100% in test [5] and 98.7% in test [6].

As to `O=[N+]([O-])c1cc(F)c(N2CCCCCC2)cc1N1CCNCC1`, the inhibition was 99.4% in test [3] and 101% in [4].

For `CCN(CC)C(=O)c1ccc(NC(=O)Nc2ccccc2F)cc1`, the inhibition in test [3] came out at 82.1%; in test [4] it was 93.2%. In addition, the activity in test [7] came out at 69.6%; in [8], 63.9%.

As to `Cc1ccc(C)c(NP(=O)(Oc2ccccc2)Oc2ccccc2)c1`, the inhibition in test [3] came to 88.2%; in test [4], 96.7%.

As to `Cc1ccccc1CN1Cc2cnnn2-c2ccccc2C1C#N` (stereo unspecified), the inhibition turned out to be 99.2% in test [3] and 98.3% in test [4]. Besides, the activity in test [7] came out at 37.7%; in test [8], 78.2%.

As to `CC1=CC(O)C(O)C2(C)C1CC1OC(=O)C(O)C3C(C)C(O)C4(O)OCC13C42` (stereo unspecified), the results for the inhibition in test [3] and in test [4] were 95.8% and 93.3%, respectively.

Turning to `O=c1[nH]c2ccccc2n1C1CCN(C(c2cccc3ccccc23)c2nnnn2Cc2ccccc2)CC1` (stereo unspecified), the inhibition came out at 103% in test [1] and 101% in [2].

Turning to `COc1ccc(-n2c(/C=C/c3ccc(O)c(OC)c3)nc3ccccc3c2=O)cc1`, the inhibition in test [3] stood at 101%; in test [4], 92.7%.

Turning to `CC1=CC2/C=C(\C)CCC(O)C(O)/C=C/C(=O)C23C(=O)NC(CC(C)C)C3C1C` (stereo unspecified), the inhibition in test [3] stood at 102%; in [4], 101%; in [5], 100%; in test [6], 100%. In addition, the activity came to 95.3% in test [7] and 97.8% in test [8].

Turning to `O=C1NC(=O)N(Cc2ccco2)C(=O)/C1=C/C=C/c1ccco1`, the inhibition in test [3] and in test [4] was 102% throughout.

For the molecule `O=Cc1cn(Cc2cccc(F)c2)c2ccccc12`, the inhibition in [3] was determined as 50.1%; in test [4], 75.9%.

Turning to `Cc1c(C(=O)c2cccc3ccccc23)c2cccc3c2n1[C@H](CN1CCOCC1)CO3`, the inhibition in test [1] was determined as 104%; in test [2], 112%.

As for `CCOC(=O)[C@]12Cc3ccccc3[C@H]1N(C1CCCCC1)C(=O)c1cc(OC)ccc12`, the inhibition in test [9] is 93.2% (active); in [10] it was 106% (active). Further, the activity in test [7] turned out to be 85.5%; in test [8], 88%.

For the molecule `N#CC1c2ccccc2-n2nncc2CN1Cc1cc(Cl)cc(Cl)c1` (stereo unspecified), the values for the inhibition in test [1] and in test [2] were 91.8% and 95.5%, respectively. Moreover, the results for the activity in test [7] and in test [8] were 55.8% and 86.4%, respectively.

As for `COc1cc(C2c3cc4c(cc3CC3COC(=O)C32)OCO4)cc(OC)c1O` (stereo unspecified), the results for the inhibition in test [1] and in test [2] were -31.2% and -1.25%, respectively.

Take `CC1=CC2OC3CC4OC(=O)C=CC=CC(C(C)O)OCC(O)C5(C)OC5C(=O)OCC2(CC1O)C4(C)C31CO1` (stereo unspecified): the figures for the activity in test [7] and in test [8] were 93% and 98.3%, respectively.

As for `COc1ccc(C(c2nnnn2-c2ccc(OC)cc2)N2CCC(n3c(=O)[nH]c4ccccc43)CC2)cc1` (stereo unspecified), the inhibition was determined as 98.8% in test [1] and 103% in [2].

`COc1cc2c(c(OC)c1OC)-c1ccc(O)cc1C(NC(C)=O)CC2` (stereo unspecified): the inhibition is -101% in test [1] and 0.843% in test [2].

In the case of `CC(=O)c1c(C)n(C2CCCCC2)c2ccc(O)cc12`, the results for the inhibition in test [1] and in test [2] were 95.6% and 102%, respectively.

`C[C@H]1C[C@@H](C)C(=O)[C@@H]([C@H](O)CC2CC(=O)NC(=O)C2)C1`: the inhibition in [1] stood at 107%; in test [2], 113%.

In the case of `NC(=Nc1ccccc1)NN=Cc1c[nH]c2ccccc12`, the inhibition in test [1] turned out to be 94.3%; in test [2], 116%.

For the molecule `NC(=O)c1c(Br)n(C2OC(CO)C(O)C2O)c2ncnc(N)c12` (stereo unspecified), the results for the inhibition in [1] and in [2] were 106% and 116%, respectively.

For `O=c1[nH]c2ccccc2n1C1CCN(C(c2cc3ccccc3o2)c2nnnn2-c2ccc3c(c2)OCCO3)CC1` (stereo unspecified), the values for the inhibition in test [1] and in test [2] were 103% and 104%, respectively. For the same molecule, the activity in test [7] turned out to be 81.4%; in test [8], 83.5%.

In the case of `COc1ccc2c(c1)[nH]c1c(C)nccc12`, the inhibition in test [1] is 113%; in [2], 97.6%.

Regarding `CC(=O)OC[C@]12CCC(C)=C[C@H]1O[C@@H]1[C@H](O)[C@@H](OC(C)=O)[C@@]2(C)[C@]12CO2`, the activity in [7] turned out to be 95.1%; in test [8], 97.4%.

For `CCCCn1nnnc1C(CCc1ccccc1)N1CCC(n2c(=O)[nH]c3ccccc32)CC1` (stereo unspecified), the inhibition in test [1] was 89.5%; in [2] it was 93%.

`COC(=O)[C@@H]1[C@@H](C(=O)OC)C2(c3ccccc3-c3ccccc32)N(c2ccc(Cl)cc2)N1C#N`: the activity worked out at 96.8% in test [7] and 99.2% in [8].

As to `COC1C(O)C(C)OC(OC2CCC3(C=O)C(CCC4C3CCC3(C)C(C5=CC(=O)OC5)CCC43O)C2)C1O` (stereo unspecified), the inhibition in [9] was 40% (inactive); in test [10] it was 105% (active). Also, the activity in test [7] turned out to be 85.2%; in test [8], 91.8%.

For the molecule `COc1cc2c(c(OC)c1O)-c1ccc(OC)c(=O)cc1C(NC(=O)C(F)(F)F)CC2` (stereo unspecified), the inhibition in test [1] was -39.2%; in [2] it was 24.5%.

On to `COc1ccc(-n2nnnc2C(c2cccc(OC)c2OC)N2CCC(n3c(=O)[nH]c4ccccc43)CC2)cc1` (stereo unspecified), for which the inhibition is 99.3% in test [1] and 97.4% in [2].
